In ChEMBL document CHEMBL3988442, “University of Dundee, Small-Polar-MMV Screening Library” (2021) one finds Percent Effect data, which are given here for 11 compounds.

For some of these results: Potency and affinity values are given separately.

Set-up in all cases: scale not given: direction of the effect not stated beside the values
Assay [1] deals with Protein translocase subunit SecA (Escherichia coli (strain K12)) (UniProt P10408). In words: Assay to Identify E. coli SecA ATPase Inhibitors. Type of assay: functional. The following applies: 30 µM.
Assay [2] addresses T1, Ubiquitin-activating enzyme e1, putative (Leishmania donovani (strain BPK282A1)) (UniProt E9BSI1).
T1 sequence (whole entry): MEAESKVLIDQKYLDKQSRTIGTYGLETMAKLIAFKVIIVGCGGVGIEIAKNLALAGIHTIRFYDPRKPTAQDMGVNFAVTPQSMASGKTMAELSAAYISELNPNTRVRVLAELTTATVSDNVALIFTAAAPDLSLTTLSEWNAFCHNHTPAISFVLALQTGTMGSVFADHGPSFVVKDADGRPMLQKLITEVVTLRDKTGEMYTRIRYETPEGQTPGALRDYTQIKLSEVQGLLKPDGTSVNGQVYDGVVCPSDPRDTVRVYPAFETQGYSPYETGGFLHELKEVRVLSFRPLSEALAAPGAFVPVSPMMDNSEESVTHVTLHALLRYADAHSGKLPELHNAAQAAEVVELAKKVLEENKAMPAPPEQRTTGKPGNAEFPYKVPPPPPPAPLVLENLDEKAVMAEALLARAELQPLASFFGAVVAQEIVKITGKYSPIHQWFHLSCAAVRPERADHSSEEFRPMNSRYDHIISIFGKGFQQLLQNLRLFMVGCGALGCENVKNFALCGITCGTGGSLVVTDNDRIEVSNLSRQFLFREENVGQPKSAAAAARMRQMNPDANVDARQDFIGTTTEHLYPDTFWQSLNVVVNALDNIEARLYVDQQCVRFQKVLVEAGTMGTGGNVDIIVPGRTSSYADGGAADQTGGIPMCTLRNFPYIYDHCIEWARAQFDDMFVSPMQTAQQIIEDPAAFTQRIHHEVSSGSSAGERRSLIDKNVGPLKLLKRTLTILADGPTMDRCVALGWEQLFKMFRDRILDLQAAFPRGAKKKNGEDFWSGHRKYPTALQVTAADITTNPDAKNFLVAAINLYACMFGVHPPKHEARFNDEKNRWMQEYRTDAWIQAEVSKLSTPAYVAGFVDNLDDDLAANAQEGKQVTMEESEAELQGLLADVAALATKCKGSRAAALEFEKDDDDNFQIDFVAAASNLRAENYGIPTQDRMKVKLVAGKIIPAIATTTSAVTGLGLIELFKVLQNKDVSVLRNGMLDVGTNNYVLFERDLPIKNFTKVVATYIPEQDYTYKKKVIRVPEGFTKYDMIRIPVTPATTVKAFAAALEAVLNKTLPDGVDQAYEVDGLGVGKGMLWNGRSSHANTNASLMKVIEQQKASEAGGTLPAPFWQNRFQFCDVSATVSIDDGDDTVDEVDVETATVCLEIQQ
Kind of assay: Leishmania donovani Ubiquitin Activating Enzyme (LdE1). The class given is functional. The settings on record: 30 µM.

The target of assay [3] is AMP-activated protein kinase, AMPK (Homo sapiens) (UniProt P54646+O43741+P54619+Q9UGJ0+Q9Y478+Q13131+Q9UGI9). Kind of assay: AMP-dependent Kinase enzyme assay. An in vitro enzyme assay that detects ADP turnover that is directly proportional to AMPK activity. This uses naive AMPK that is activated during the assay with MK-8722. The class given is functional. The settings on record: 30 µM.

The target of assay [4] is Sialic acid-binding Ig-like lectin 9 (Homo sapiens) (UniProt Q9Y336). In words: Hs-Siglec9 ALPHAscreen SOP 20170721. The settings on record: 10 µM.
In another assay the test system is Trypanosoma cruzi. Kind of assay: Trypanosoma cruzi phosphomannomutase and mannose-1-phosphate guanylyltransferase assay. The following applies: 10 µM. The class given is functional.
Assay [5] deals with T2, Arginase-2, mitochondrial (Homo sapiens) (UniProt P78540).
T2 sequence (whole entry): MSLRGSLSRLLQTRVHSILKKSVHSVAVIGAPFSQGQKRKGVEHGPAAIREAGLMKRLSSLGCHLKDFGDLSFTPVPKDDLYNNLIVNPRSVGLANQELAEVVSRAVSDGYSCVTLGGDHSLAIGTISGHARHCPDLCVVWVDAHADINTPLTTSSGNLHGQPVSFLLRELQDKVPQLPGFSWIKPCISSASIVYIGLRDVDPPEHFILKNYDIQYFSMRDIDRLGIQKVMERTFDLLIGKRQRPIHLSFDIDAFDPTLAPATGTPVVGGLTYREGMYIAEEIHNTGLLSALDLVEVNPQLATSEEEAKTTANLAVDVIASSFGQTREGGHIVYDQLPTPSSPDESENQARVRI
In words: in vitro enzyme assay to detect the production of urea directly proportional to the activity of Arginase II. Note: in the data most compounds retested in dose-response had high values. The class given is functional. The settings on record: 33.3 µM.

The target in assay [6] is T3, Proteasome subunit beta (Trypanosoma cruzi) (UniProt O96673).
T3 sequence (whole entry): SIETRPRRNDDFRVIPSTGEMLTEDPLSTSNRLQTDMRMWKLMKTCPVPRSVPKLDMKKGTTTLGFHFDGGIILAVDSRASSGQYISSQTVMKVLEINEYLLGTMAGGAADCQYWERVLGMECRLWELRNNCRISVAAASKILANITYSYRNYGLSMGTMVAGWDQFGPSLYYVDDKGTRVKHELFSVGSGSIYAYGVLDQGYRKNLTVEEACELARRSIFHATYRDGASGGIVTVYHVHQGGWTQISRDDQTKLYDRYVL
In words: Trypanosoma cruzi proteasome chymotrypsin-like activity (TcProtChymo) assay. Note: in the data most compounds retested in dose-response had high values. Type of assay: functional. The following applies: 9.37 µM.

The species entered for a further assay is Homo sapiens. In words: To identify inhibition of the IFN signalling (Jak-Stat) pathway via expression of an eGFP reporter gene under the control of an IFN-stimulated response element (ISRE) containing MxA promoter. The class given is functional. The settings on record: 30 µM.
Assay [7] deals with T4, Tyrosyl-tRNA synthetase, putative (Trypanosoma cruzi (strain CL Brener)) (UniProt Q4DSP6).
T4 sequence (whole entry): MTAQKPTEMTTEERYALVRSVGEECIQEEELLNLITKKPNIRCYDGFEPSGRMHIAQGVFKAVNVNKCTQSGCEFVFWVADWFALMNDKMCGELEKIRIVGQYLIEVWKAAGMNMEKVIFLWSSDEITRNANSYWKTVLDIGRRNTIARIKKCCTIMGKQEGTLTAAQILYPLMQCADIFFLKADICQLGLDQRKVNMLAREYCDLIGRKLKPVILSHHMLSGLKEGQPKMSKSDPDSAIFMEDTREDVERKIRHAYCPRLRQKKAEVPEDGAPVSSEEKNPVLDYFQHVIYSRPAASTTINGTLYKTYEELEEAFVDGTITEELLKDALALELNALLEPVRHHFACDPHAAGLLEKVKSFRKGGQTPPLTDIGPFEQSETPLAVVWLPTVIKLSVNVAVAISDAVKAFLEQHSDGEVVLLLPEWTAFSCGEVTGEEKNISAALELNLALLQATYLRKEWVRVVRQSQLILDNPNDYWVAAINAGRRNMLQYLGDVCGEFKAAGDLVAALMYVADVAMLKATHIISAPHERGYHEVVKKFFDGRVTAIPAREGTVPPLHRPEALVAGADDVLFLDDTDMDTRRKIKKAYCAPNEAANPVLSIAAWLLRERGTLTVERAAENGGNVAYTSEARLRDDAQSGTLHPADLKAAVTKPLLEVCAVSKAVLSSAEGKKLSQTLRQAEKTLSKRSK
Kind of assay: Trypanosoma cruzi tyrosyl tRNA synthetase (TcYRS) _High Tyrosine SOP. Note: in the data most compounds retested in dose-response had high values. Type of assay: functional. The following applies: 30 µM.

For assay [8], the target named is T4, Tyrosyl-tRNA synthetase, putative (Trypanosoma cruzi (strain CL Brener)). In words: Trypanosoma cruzi tyrosyl tRNA synthetase (TcYRS) SOP. Type of assay: functional. The following applies: 30 µM.
The target in assay [9] is Chromo domain-containing protein 1 (Saccharomyces cerevisiae (strain ATCC 204508 / S288c) (Baker's yeast)) (UniProt P32657). In words: ScCHD-1 Enzyme Inhibition Assay. Note: in the data most compounds retested in dose-response had high values. The following applies: 30 µM. Type of assay: functional.
Chain of Chromo domain-containing protein 1 (Saccharomyces cerevisiae (strain ATCC 204508 / S288c) (Baker's yeast)) (P32657 whole entry, the tested form may be a part): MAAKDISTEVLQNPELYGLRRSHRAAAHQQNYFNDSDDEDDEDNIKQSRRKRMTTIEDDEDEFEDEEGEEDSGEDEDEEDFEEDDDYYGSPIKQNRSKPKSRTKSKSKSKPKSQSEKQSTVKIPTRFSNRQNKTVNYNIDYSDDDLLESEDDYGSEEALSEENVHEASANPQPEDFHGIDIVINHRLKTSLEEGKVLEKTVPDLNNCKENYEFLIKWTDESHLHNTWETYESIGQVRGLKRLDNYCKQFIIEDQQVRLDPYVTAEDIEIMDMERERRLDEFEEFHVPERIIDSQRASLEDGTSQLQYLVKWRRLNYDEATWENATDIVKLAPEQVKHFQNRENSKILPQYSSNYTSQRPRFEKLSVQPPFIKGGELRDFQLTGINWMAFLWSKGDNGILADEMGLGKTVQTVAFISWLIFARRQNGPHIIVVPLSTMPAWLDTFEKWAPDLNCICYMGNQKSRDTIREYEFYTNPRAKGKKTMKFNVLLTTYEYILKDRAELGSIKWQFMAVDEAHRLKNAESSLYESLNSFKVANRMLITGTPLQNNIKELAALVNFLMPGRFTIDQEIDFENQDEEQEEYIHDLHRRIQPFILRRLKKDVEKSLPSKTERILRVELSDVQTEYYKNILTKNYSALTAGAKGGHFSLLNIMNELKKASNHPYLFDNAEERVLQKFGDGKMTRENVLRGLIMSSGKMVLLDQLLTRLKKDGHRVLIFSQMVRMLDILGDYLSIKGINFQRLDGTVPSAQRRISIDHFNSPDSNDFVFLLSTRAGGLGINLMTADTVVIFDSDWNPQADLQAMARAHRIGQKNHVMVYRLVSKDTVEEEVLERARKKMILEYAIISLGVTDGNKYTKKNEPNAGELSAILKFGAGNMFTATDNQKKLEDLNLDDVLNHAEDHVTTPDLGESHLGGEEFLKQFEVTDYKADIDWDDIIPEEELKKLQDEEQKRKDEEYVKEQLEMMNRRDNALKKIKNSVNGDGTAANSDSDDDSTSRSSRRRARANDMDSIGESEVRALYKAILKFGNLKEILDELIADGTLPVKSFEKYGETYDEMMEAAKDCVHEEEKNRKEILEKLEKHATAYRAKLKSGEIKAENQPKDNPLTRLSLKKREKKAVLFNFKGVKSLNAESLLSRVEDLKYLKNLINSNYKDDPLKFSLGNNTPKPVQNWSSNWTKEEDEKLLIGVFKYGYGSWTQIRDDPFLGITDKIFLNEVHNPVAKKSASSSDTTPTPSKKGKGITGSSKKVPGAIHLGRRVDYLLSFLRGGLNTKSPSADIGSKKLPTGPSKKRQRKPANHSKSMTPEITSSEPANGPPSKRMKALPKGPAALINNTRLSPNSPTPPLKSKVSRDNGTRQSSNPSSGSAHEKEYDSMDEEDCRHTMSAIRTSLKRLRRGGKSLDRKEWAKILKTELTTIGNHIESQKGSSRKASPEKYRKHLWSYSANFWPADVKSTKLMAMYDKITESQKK

Chain of Protein translocase subunit SecA (Escherichia coli (strain K12)) (P10408 whole entry): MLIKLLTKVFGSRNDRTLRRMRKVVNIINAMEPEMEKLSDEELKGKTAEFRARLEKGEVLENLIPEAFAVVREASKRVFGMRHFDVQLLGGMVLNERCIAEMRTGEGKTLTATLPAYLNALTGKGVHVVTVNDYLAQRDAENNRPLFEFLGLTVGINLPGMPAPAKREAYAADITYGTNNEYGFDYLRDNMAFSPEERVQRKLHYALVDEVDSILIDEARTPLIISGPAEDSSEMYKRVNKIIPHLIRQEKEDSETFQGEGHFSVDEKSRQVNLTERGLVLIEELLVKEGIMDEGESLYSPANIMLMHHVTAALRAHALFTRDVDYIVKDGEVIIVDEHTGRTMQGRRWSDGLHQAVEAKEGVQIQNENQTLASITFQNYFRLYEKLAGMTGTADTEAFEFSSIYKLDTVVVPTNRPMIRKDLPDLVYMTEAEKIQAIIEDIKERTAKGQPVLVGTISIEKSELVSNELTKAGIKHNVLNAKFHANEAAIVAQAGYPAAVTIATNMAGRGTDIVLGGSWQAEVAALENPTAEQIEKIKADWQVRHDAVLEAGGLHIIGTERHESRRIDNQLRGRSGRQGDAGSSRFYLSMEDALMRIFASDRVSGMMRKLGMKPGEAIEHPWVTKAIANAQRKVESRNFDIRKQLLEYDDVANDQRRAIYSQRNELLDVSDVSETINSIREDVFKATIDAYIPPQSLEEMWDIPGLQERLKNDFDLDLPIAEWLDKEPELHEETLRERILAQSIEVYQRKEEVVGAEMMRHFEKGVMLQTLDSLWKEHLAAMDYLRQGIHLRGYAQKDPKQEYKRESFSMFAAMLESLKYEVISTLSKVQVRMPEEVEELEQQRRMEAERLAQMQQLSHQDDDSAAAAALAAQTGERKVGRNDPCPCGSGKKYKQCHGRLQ
Chain of Sialic acid-binding Ig-like lectin 9 (Homo sapiens) (Q9Y336 whole entry): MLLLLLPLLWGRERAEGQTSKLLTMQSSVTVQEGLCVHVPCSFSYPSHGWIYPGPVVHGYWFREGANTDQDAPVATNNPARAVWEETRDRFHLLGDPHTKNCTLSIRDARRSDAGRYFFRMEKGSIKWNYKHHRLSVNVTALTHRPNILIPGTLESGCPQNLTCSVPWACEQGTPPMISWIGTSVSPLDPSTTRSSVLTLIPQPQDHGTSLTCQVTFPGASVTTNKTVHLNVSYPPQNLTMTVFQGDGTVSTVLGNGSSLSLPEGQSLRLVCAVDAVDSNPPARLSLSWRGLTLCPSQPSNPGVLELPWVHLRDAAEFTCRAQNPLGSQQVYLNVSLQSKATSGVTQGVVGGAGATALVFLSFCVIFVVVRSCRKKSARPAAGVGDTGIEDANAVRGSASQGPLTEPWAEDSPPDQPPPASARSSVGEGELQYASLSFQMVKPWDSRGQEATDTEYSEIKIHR

For the compound `COCc1nc(C(=O)N2CCCC2c2noc(C(C)C)n2)cs1` (stereo unspecified), the Percent Effect in assay [1] is -3.95%; in assay [2], 1.27%; in [3] it was 8.09%; in assay [4], -0.11%; with Trypanosoma cruzi, -1.74%; in assay [5], 3.66%. Moreover, the Percent Effect in assay [6] was -0.343%; in the assay filed under Homo sapiens, 3.65%; in [7], 3.12%; in [8], 5.06%; in assay [9], 11.7%.

Regarding `CCS(=O)(=O)N1CC[C@]2(C[C@@H](OCC3CC3)CO2)C1`, the Percent Effect in [1] was -5.7%; in [2] it was 5.41%; in assay [3], -4.19%; in assay [4], 27.4%; in the assay with Trypanosoma cruzi, 6.94%; in [5], -1.74%. In addition, the Percent Effect is 13.3% in assay [6]; 1.36% in the assay listed under Homo sapiens; 8.6% in assay [7]; 13.6% in assay [8]; -6.86% in assay [9].

`COc1ccc(CN(Cc2cncn2C)CC2CCCO2)cc1OC` (stereo unspecified): the Percent Effect in [1] was -3.49%; in assay [2], 12.2%; in assay [3] it was 11.9%; in assay [4], 0.383%; in the assay with Trypanosoma cruzi, -2.37%; in assay [5], 3.94%. Also, the Percent Effect in assay [6] is 9.52%; in the assay listed under Homo sapiens it was -8.46%; in assay [7], 5.38%; in assay [8] it was 11.7%; in assay [9], -15%.

In the case of `Cc1nn(C)c(C)c1NC(=O)CN1CCCC1c1noc(C2CC2)n1` (stereo unspecified), the Percent Effect is 2.36% in [1]; 13.7% in assay [2]; -14.8% in assay [3]; 1.88% in [4]; -0.196% in the assay on Trypanosoma cruzi; 3.64% in [5]. Further, the Percent Effect was 20.6% in [6]; -0.924% in the assay filed under Homo sapiens; 6.45% in assay [7]; 12.5% in [8]; -7.02% in assay [9].

In the case of `COc1c(C)cnc(CN2CCC(N(C)C(C)C(N)=O)CC2)c1C` (stereo unspecified), the Percent Effect was -2.36% in assay [1]; 13% in assay [2]; 3.82% in [3]; -8.74% in assay [4]; -3.56% in the assay with Trypanosoma cruzi; -0.712% in assay [5]. Moreover, the Percent Effect is 8.95% in assay [6]; 42.8% in the assay filed under Homo sapiens; 8.74% in assay [7]; 14.6% in [8]; -7.36% in assay [9].

As for `O=C(CN1CCCC(Cn2cncn2)C1)NCc1ccco1` (stereo unspecified), the Percent Effect was -2.6% in assay [1]; 0% in assay [2]; -4.08% in assay [3]; -5% in assay [4]; -8.12% in the assay on Trypanosoma cruzi; 8.27% in assay [5]. Further, the Percent Effect in [6] was 7.87%; in the assay filed under Homo sapiens it was 6.12%; in [7], 1.48%; in assay [8] it was -1.24%; in [9], 4.31%.

Regarding `Cc1cccnc1NC(=O)C1CCCN1Cc1ccccc1` (stereo unspecified), the Percent Effect in assay [1] was -3.6%; in [2] it was 2.67%; in assay [3], -2.13%; in assay [4], -2.53%; with Trypanosoma cruzi, -9.06%; in assay [5], -3.12%. In addition, the Percent Effect was 21.3% in [6]; 16.8% in the assay filed under Homo sapiens; 0.546% in assay [7]; -1.24% in [8]; -9.24% in assay [9].

`COc1ccc(C(=O)N2CCC(Nc3ccc(C)nn3)CC2)c(F)c1`: the Percent Effect in assay [1] is -1.36%; in [2] it was 1.27%; in assay [3], 3.77%; in assay [4] it was -1.89%; in the assay on Trypanosoma cruzi, -4.21%; in assay [5] it was 2.8%. The Percent Effect is 12.7% in [6]; 25.4% in the assay filed under Homo sapiens; 7.29% in [7]; -2.53% in assay [8]; -10.7% in assay [9].

Regarding `COc1cccc(-n2c(C)cc(C(=O)O)c2C)c1`, the Percent Effect is -4.92% in assay [1]; 20.2% in [2]; -3.83% in [3]; -8.51% in [4]; -6.52% with Trypanosoma cruzi; 2.28% in [5]. The Percent Effect is 10.7% in assay [6]; 31.6% in the assay filed under Homo sapiens; -0.493% in assay [7]; 3.8% in [8]; -2.26% in [9].

Consider `Cc1ncsc1C(=O)NC1CCN(Cc2cccnc2)CC1`, for which the Percent Effect in assay [1] was -7.38%; in assay [2] it was 10.4%; in assay [3], -1.95%; in assay [4] it was 18.2%; in the assay with Trypanosoma cruzi, 5.43%; in [5], 2.85%. The Percent Effect in [6] is 7.94%; in the assay filed under Homo sapiens, 15.2%; in assay [7], 6.8%; in assay [8], 14.6%; in [9], -11.8%.

As for `Cc1nnc(C(C)N2CCN(Cc3ccc(C#N)cc3)CC2)o1` (stereo unspecified), the Percent Effect in assay [1] was -3.48%; in [2] it was 8.11%; in [3], -6.14%; in assay [4], 9.9%; in the assay on Trypanosoma cruzi it was -8.77%; in assay [5] it was 27.7%. Besides, the Percent Effect in assay [6] was -5.22%; in the assay filed under Homo sapiens, 5.6%; in [7] it was 0.493%; in [8] it was 3.7%; in assay [9], 0.608%.
